# The panel holds about 83,000 compounds, 20% with a hit somewhere; the sample as a whole holds those more often.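 Method: cells in 96-well plates; compound added at one concentration; 48 h incubation; percent growth measured; values under 10 scored active.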 Calls of active or inactive are those of the source.
# Tested on: MOLT-4 leukemia
# Experiment: NCI-60 one-dose screen, 48 h (100 = growth as untreated, 0 = no growth, -100 = all killed)
# Settings: 10 µM unless noted
row,SMILES,growth
1,N#Cc1cccc(CN2CCC3=C(C2)C(=O)N(Cc2ccc(Cl)cc2)C2=NCCN23)c1,53.2% (inactive)
2,COc1ccc(Oc2ccc(/C=N/NC(=O)CSc3nc4ccccc4c(=O)n3-c3ccc(Cl)cc3)cc2)cc1,61.7% (inactive)
3,O=C(NNc1nc2cc(F)c(F)cc2n2c(CN3CC4CNCC4C3)ccc12)c1ncccn1 (stereo not drawn),-6.62% (active)
4,COc1cc(/C=C2\C(=O)Nc3cc(Cl)ccc32)ccc1OCc1ccc(F)cc1,100% (inactive)
5,C#CCOc1ccc(/C=N\Nc2nc(-c3ccc(C)cc3)cs2)cc1OC,79.5% (inactive)
6,C=CCOc1cccc(/C=C2\SC(=S)N(C3CC(=O)N(c4ccc(Br)cc4)C3=O)C2=O)c1 (stereo not drawn),105% (inactive)
7,COc1ccc(S(=O)(=O)NCCCNc2nccc(-c3[nH]c(-c4ccccc4)nc3-c3ccc(Cl)c(O)c3)n2)cc1,51.2% (inactive)
8,CCn1c2ccccc2c2cc(-n3nncc3-c3ccccc3)ccc21,12.7% (inactive)
9,N#Cc1cccc(CN2CCC3=C(C2)C(=O)N(Cc2ccc(Cl)cc2)C2=NCCCN23)c1,48.3% (inactive)
10,COc1ccc(COc2ccc(/C=C3\C(=O)Nc4ccccc43)cc2OC)cc1,102% (inactive)
11,O=C(NNc1nc2cc(F)ccc2n2c(CN3CC4CNCC4C3)ccc12)c1cnccn1 (stereo not drawn),5.6% (active)
12,COc1ccc2[nH]cc(-c3csc4nc(-c5ccccc5)cn34)c2c1,19.7% (inactive)
13,COC(=O)C[Se]C(=O)Cc1c(C)n(C(=O)c2ccc(Cl)cc2)c2ccc(OC)cc12,67.1% (inactive)
14,CCOc1ccc(NC2=C(Cl)C(=O)c3nc(C)ccc3C2=O)cc1,-46.7% (active)
15,COc1cccc(/C=C(/C)c2ccc3cccc(OC)c3[o+]2)c1O,92% (inactive)
16,NC(N)=Nc1ccc(Oc2cccc(NC(N)=Nc3ccc(Cl)c(C(F)(F)F)c3)c2)cc1,51.9% (inactive)
17,COc1ccc(CCOc2cc3c(cc2OC)CCN(C(=O)NCc2cocn2)C3c2ccc(C)cc2C)cc1 (stereo not drawn),21.8% (inactive)
18,O=C1C(c2ccccc2)=C(N2CCc3ccccc32)OC1(Cl)Cl,0.0776% (active)
19,O=C(NNc1nc2cc(F)ccc2n2c(CN3CCCC3)ccc12)c1cnccn1,1.81% (active)

row,SMILES,growth
1,O=C(NNc1nc2cc(F)cc(F)c2n2cccc12)c1cnccn1,1.8% (active)
2,O=C(O)c1ccc(-n2cc(CNc3cc(F)c(F)c(F)c3)c(-c3ccc(F)cc3)n2)cc1,74.2% (inactive)
3,COc1ccc(NC2=C(Cl)C(=O)c3nc(C)ccc3C2=O)cc1OC,69.8% (inactive)
4,O=C(NNc1nc2cc(F)c(F)cc2n2c(CN3CC4CNCC4C3)ccc12)c1cnccn1 (stereo not drawn),7% (active)
5,C[C@H](CCC(=O)NCc1ccc(C(=O)Nc2ccccc2N)cc1)[C@H]1CC[C@H]2[C@@H]3[C@@H](O)C[C@@H]4C[C@H](O)CC[C@]4(C)[C@H]3CC[C@]12C,10.7% (inactive)
6,CC(=O)c1cc(C(=O)c2ccc(Br)cc2)n2cc(C)cc(C)c12,87% (inactive)
7,NC(=O)c1cccc(-n2ccc3cc(NC(=O)Nc4ccc(N5CCOCC5)c(C(F)(F)F)c4)ccc32)n1,-38.9% (active)
8,COc1ccc2c(c1)c(CC(=O)[Se]CC(=O)O)c(C)n2C(=O)c1ccc(Cl)cc1,99.8% (inactive)
9,CN(C)CCNC(=O)c1ccc(-c2nc3ccc4[nH]ncc4c3c3c2COCC3)cc1,-9.13% (active)
10,COc1ccc2c(c1)c(CC(=O)[Se]CCC#N)c(C)n2C(=O)c1ccc(Cl)cc1,0.134% (active)
11,CN1CCN(Cc2ccc(NC(=O)c3cncc(C#Cc4cnc5ccc(OCC(C)(C)O)nn45)c3)cc2C(F)(F)F)CC1,5.42% (active)
12,CNC(=O)c1cc(N2CCc3cc(NC(=O)Nc4ccc(Cl)c(C(F)(F)F)c4)ccc32)ccn1,35.6% (inactive)
13,O=C(CSc1nc2ccccc2c(=O)n1-c1ccc(Cl)cc1)N/N=C/c1ccc(N2CCCCC2)cc1,92% (inactive)
14,CCOc1ccc(C(=O)Nc2ncc(Cc3ccc(F)cc3)s2)cc1,18.7% (inactive)
15,Cc1c(Cl)cccc1S(=O)(=O)Nc1ccc2c(c1)C(=O)N(C1CCC(=O)NC1=O)C2=O (stereo not drawn),3.6% (active)
16,CC/C(=C/c1cc(OC)ccc1O)c1ccc2cc(OC)ccc2[o+]1,53.4% (inactive)
17,COc1c(N2CC3CCCNC3C2)c(F)cc2c(=O)c(C(=O)N/N=C/c3ccc4c(c3)OCO4)cn(C3CC3)c12 (stereo not drawn),59.3% (inactive)
18,CN1CCN(Cc2ccc(NC(=O)c3cncc(C#Cc4cnc5ccc(OCC6(C)COC6)nn45)c3)cc2C(F)(F)F)CC1,1.9% (active)
19,O=C(NNc1nc2cc(F)c(F)cc2n2cccc12)c1cnccn1,7.98% (active)

# Source: PubChem BioAssay (NCI)
